The target in assay [1] is T1, Aspartate--tRNA(Asp/Asn) ligase (Mycobacterium tuberculosis (strain ATCC 25618 / H37Rv)) (UniProt P9WFW3). Further: in the data most compounds retested in dose-response had high values.
T1 sequence (whole entry): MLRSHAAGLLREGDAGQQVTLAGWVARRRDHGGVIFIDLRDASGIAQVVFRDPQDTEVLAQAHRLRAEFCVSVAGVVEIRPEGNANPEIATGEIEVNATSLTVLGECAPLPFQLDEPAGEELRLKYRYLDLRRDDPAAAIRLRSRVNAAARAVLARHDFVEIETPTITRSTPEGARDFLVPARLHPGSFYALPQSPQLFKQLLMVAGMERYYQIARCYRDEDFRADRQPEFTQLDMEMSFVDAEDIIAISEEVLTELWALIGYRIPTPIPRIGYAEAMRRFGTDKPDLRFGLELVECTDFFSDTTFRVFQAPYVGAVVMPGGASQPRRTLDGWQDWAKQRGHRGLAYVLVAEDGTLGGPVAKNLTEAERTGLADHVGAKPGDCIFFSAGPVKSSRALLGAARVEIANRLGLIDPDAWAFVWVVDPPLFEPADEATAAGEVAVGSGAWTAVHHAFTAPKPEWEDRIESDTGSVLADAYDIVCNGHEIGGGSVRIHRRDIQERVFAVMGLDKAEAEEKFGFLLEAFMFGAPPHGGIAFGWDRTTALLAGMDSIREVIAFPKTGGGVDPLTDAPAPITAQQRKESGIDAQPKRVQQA
Kind of assay: Assay for Asp RNA synthetase-1 from Mycobacterium tuberculosis. The settings on record: 30 µM. It is filed as functional. Also on record: scale not given: direction of the effect not stated beside the values.

The target of assay [2] is Shiga toxin 2 (Escherichia coli O157:H7) (UniProt P09385+P09386). Kind of assay: E. coli 0.157:H7 Shiga Toxin SOP - stx2 screening assay. Format: functional. Also on record: scale not given: direction of the effect not stated beside the values. The settings on record: 30 µM.

Each structure is given as a SMILES string.

`CN(C)c1ncccc1CNC(=O)N1CCCC1c1ccsc1` (configuration not stated): the Percent Effect amounted to 2.25% in assay [1] and 5.76% in assay [2].
Taken in the same sequence, the figures for `COc1cc(OC)c(C2Nc3cc(Cl)ccc3C3=NCCN32)cc1OC` (configuration not stated) were -6.02% and -48.2%.
Turning to `CC(C)NC(=O)c1ccc2c(c1)nc1n2CCN(c2ccccc2)C1`, the values for the Percent Effect in assay [1] and in assay [2] were 0.0581% and -15.6%, respectively.
For the molecule `CCC(CC)c1cc(CNC(=O)N2CCCC(N(C)C)C2)on1` (configuration not stated), the Percent Effect in assay [1] was -1.74%; in assay [2] it was 9.62%.
Turning to `O=C(COc1coc(CN2CCCCC2)cc1=O)Nc1ccc(Cl)cc1`, the Percent Effect in assay [1] was 3.86%; in assay [2] it was -36.2%.
For `CCN1CCCC(CNC(=O)C2(c3cccc(Cl)c3)CC2)C1` (configuration not stated), the Percent Effect was 4.29% in assay [1] and -31.2% in assay [2].
Regarding `CCOc1ccc(CN(C)C(=O)NC(C)c2nncn2C)cc1` (configuration not stated), the Percent Effect in assay [1] was 0.975%; in assay [2], -14.2%.
Turning to `CC(=O)N1CCn2c(COCc3csc(C)n3)cnc2C1C` (configuration not stated), the Percent Effect was -3.29% in assay [1] and -18.6% in assay [2].
With `CCNC(=O)[C@@H]1C[C@H](NC(=O)c2cncnc2C)CN1CCCSC`, the Percent Effect in assay [1] is -2.78%; in assay [2], -8.54%.
For `CCn1c(C)nnc1CN(C)C1CCN(CCc2ccncc2)C1` (configuration not stated), the Percent Effect came to 2.19% in assay [1] and 13.6% in assay [2].
Turning to `Cc1nc(N2CCOCC2)nc2c1CCN(C(=O)NC1CCCC1)CC2`, the Percent Effect in assay [1] was 2.29%; in assay [2], -52.5%.
As to `Cc1cnc(CN(C)C2CCN(CCc3ccccn3)CC2)cn1`, the Percent Effect in assay [1] was found to be 4.34%; in assay [2] it was 10.4%.
As for `OC(CN1CCOCC1)c1ccc(OC(F)(F)F)cc1` (configuration not stated), the Percent Effect in assay [1] is -1.62%; in assay [2] it was 13.6%.
Turning to `CN1N=C(C(=O)NCc2ccc3c(c2)CCCN3C)CCC1=O`, the results for the Percent Effect in assay [1] and in assay [2] were -4.96% and -42.9%, respectively.
Taken in the same sequence, the figures for `Cc1nc(C2CCN(C(=O)CO)CC2)cc(N2CCOCC2)n1` were -1.91% and 17.7%.
On to `COc1ncccc1C(=O)N1CCC(c2nnc(C3CC3)o2)CC1`, for which the Percent Effect worked out at 3.02% in assay [1] and 0.085% in assay [2].
Taken in the same sequence, the figures for `N#Cc1ccc(C(=O)N2CC[C@H]3[C@@H]2CCC(=O)N3c2ccccc2)cc1` were 0.485% and -9.64%.
In the case of `CCCc1cc(C(=O)N(C)Cc2cnc3ccccc3n2)n(C)n1`, the Percent Effect in assay [1] was 8.2%; in assay [2] it was -6.99%.
Regarding `Cc1cc(N2CCC(NC(=O)C3CC3)CC2)nc(-c2ccncc2)n1`, the Percent Effect is 0.463% in assay [1] and -21.4% in assay [2].
In the case of `N#Cc1ccccc1C(=O)N1CCC2(CC(=O)NC2=O)C1` (configuration not stated), the Percent Effect in assay [1] was -0.613%; in assay [2], -0.393%.
With `CCCNC(=O)CCC(=O)Nc1ccc(-n2cncn2)c(F)c1`, the Percent Effect in assay [1] is -1.12%; in assay [2], 5.57%.
Take `O=C(c1cnco1)N1CCCC(Cc2cccc3ncccc23)C1` (configuration not stated): the figures for the Percent Effect in assay [1] and in assay [2] were 3.23% and -27.4%, respectively.
In the case of `CC(C)C(=O)NCc1cccc(N2CCCCC2=O)c1`, the Percent Effect in assay [1] was -1.01%; in assay [2], 6.13%.
Taken in the same sequence, the figures for `O=C(c1ccc(Cl)o1)N1CCCC(c2cc(C(F)(F)F)[nH]n2)C1` (configuration not stated) were 3.23% and 38.7%.
With `CC(=O)N1CCN(C(=O)CCOc2ccc(C(C)C)cc2)CC1`, the Percent Effect is -2.21% in assay [1] and 38.9% in assay [2].
As to `Cc1cc2n(n1)CC(CNCc1ccc(-n3cccn3)nc1)CN2` (configuration not stated), the figures for the Percent Effect in assay [1] and in assay [2] were -2.59% and 3.5%, respectively.
As to `COc1cccc(C(=O)NS(=O)(=O)c2cccc(C#N)c2)c1OC`, the Percent Effect was 0.0291% in assay [1] and 2.55% in assay [2].
Consider `CCNC(c1ccc(OC)cc1)c1cccnc1` (configuration not stated), for which the Percent Effect in assay [1] was 1.53%; in assay [2] it was 1.33%.
Turning to `COCCOc1ccc(NC(=O)N(C)Cc2ccsc2)cn1`, the Percent Effect was 0.514% in assay [1] and -8.11% in assay [2].
As for `Cc1cc(C)n(C2CCCN(C(=O)COCC(F)(F)F)C2)n1` (configuration not stated), the Percent Effect in assay [1] is -4.61%; in assay [2] it was -2.74%.
Taken in the same sequence, the figures for `Cc1nc(COC[C@]23COC[C@H]2CN(Cc2ccoc2)C3)cs1` were -0.55% and 4.86%.
In the case of `Cc1nn(C)c(C)c1C(=O)N1CCOCC1CC(=O)c1ccco1` (configuration not stated), the Percent Effect in assay [1] was 1.17%; in assay [2], -5.88%.
`c1ccc(-c2cnc(CNCC3CCCN3c3cccnn3)o2)cc1` (configuration not stated): the Percent Effect is 1.15% in assay [1] and 11.4% in assay [2].
As for `CC(=O)N(Cc1noc(C)n1)C1CCN(Cc2cc(C)on2)C1` (configuration not stated), the Percent Effect in assay [1] amounted to 4.07%; in assay [2], 11%.
In the case of `Cc1cccc(CN2CCN(Cc3ccccc3)CC(O)C2)n1` (configuration not stated), the values for the Percent Effect in assay [1] and in assay [2] were 2.13% and 13.4%, respectively.
Regarding `c1ccc(-c2cnc(CNC3CCCN(c4cccnn4)C3)o2)cc1` (configuration not stated), the Percent Effect in assay [1] is -3.48%; in assay [2] it was 4.96%.
Taken in the same sequence, the figures for `Cc1csc(Nc2nccnc2C2CCCN2C(=O)C(C)C)n1` (configuration not stated) were 7.04% and 13.1%.
For the molecule `Cc1ccsc1CN(Cc1ccccn1)CC(C)C`, the Percent Effect in assay [1] is -2.01%; in assay [2], -3.58%.
In the case of `Cc1ccc(N2CCCC(NCc3cscn3)C2)nn1` (configuration not stated), the Percent Effect is 10.3% in assay [1] and 15.1% in assay [2].
Turning to `O=C(Nc1ccccn1)C1=NN(c2ccccc2)C(=O)CN1`, the Percent Effect was 0.657% in assay [1] and -27.9% in assay [2].
Take `Cn1cccc1C(=O)N[C@@H]1CN(CC2CC2)[C@@H]2COC[C@@H]21`: the results for the Percent Effect in assay [1] and in assay [2] were 1.28% and -3.7%, respectively.
For `COCCCC(=O)NS(=O)(=O)c1ccc2c(c1)OCCCO2`, the Percent Effect in assay [1] is -1.35%; in assay [2] it was 23.1%.
`CC1CN(CC(=O)NC(=O)NCc2ccccc2)CCO1` (configuration not stated): the Percent Effect in assay [1] was -6.29%; in assay [2], -0.513%.
Regarding `Cc1cc2cc(C(=O)N[C@@H]3CC[C@@H](N4CCOCC4)[C@@H]3O)ccc2o1`, the Percent Effect in assay [1] turned out to be 2.49%; in assay [2] it was 4.91%.
Taken in the same sequence, the figures for `CN(Cc1cccc(F)c1)C(=O)CN1CCCCC1Cn1cncn1` (configuration not stated) were 5.47% and -9.64%.
For the molecule `Cc1ncsc1C(=O)NC1CCN(Cc2cccnc2)CC1`, the Percent Effect was -7.07% in assay [1] and -58.8% in assay [2].
`COc1cc(CCC(=O)NCC2CCCN2C)ccc1OCC(F)(F)F` (configuration not stated): the Percent Effect in assay [1] was 1.43%; in assay [2], 22.2%.
Taken in the same sequence, the figures for `CS(=O)(=O)N1CCN(C(=O)Cn2ccc3c(Cl)cccc32)CC1` were -0.673% and -16.5%.
For `CN(C)c1cc(CNC(=O)c2ccc(=O)[nH]n2)ccn1`, the Percent Effect in assay [1] was -3.92%; in assay [2] it was -29.1%.
Taken in the same sequence, the figures for `c1ccc(-c2ncc(CNC3CCc4ncnn4C3)cn2)cc1` (configuration not stated) were -0.626% and 13.4%.
Taken in the same sequence, the figures for `NC(=O)C1CCN(c2nc3nccc(-c4ccccn4)c3c(=O)[nH]2)CC1` were 1.02% and 2.69%.

These data come from ChEMBL document CHEMBL3988442, “University of Dundee, Small-Polar-MMV Screening Library” (2021).
